Test results from the supplement of paper PMC6555819.

Key:
Assay in all cases: PBM binding z-score (relative to random genomic background probes); higher = stronger binding; sequences stand for … in GC…GCGATTGACAGCGTAGAATGAAGG
[1] = test system: RARb homodimer (NR concentration 270 nM)
Summary of the method: (§1)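 Binding z-scores take random background probes as their reference. They come from custom Agilent 4×180K protein-binding microarrays incubated 1 h with ligand-free nuclear receptor dimers, with antibodies against each partner (one per run) detecting binding. Scanned fluorescence was regression-normalized.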

[2] = test system: RARg:RXRa (NR concentration 270 nM, RXRa partner concentration 90 nM)
Summary of the method: as §1

[3] = test system: RARg homodimer (NR concentration 270 nM)
Summary of the method: as §1

[4] = test system: RXRa DBDmut IVT, anti-RXR (DBD mutation: RXRa K156A/R161A, NR concentration 90 nM)
Summary of the method: as §1

[5] = test system: RXRa homodimer (NR concentration 180 nM)
Summary of the method: as §1

[6] = test system: THRa:RXRa (NR concentration 90 nM, RXRa partner concentration 90 nM)
Summary of the method: as §1

[7] = test system: THRa homodimer (NR concentration 90 nM)
Summary of the method: as §1

[8] = test system: VDR homodimer (NR concentration 270 nM)
Summary of the method: as §1

## ACAGACAGGTGAGTGAAGGTACCTCAGCTGGACG
[1]
  PBM binding z-score: -0.44
[2]
  PBM binding z-score: -0.0299
[3]
  PBM binding z-score: 0.22
[4]
  PBM binding z-score: -0.86
[5]
  PBM binding z-score: -0.0741
[6]
  PBM binding z-score: 0.291
[7]
  PBM binding z-score: -0.575
[8]
  PBM binding z-score: -0.908

## ACTTACGGGTCAAAGAGGTTATAGCACGCGTATA
[1]
  PBM binding z-score: 3.42
[2]
  PBM binding z-score: 5.32
[3]
  PBM binding z-score: 4.72
[4]
  PBM binding z-score: 2.54
[5]
  PBM binding z-score: 6.31
[6]
  PBM binding z-score: 3.45
[7]
  PBM binding z-score: 0.218
[8]
  PBM binding z-score: 3.59

## CGTCCAAGGTCAATGCTAGGTCAGTGGAAGCATT
[1]
  PBM binding z-score: 4.74
[2]
  PBM binding z-score: 7.51
[3]
  PBM binding z-score: 6.88
[4]
  PBM binding z-score: 3.57
[5]
  PBM binding z-score: 4.86
[6]
  PBM binding z-score: 4.32
[7]
  PBM binding z-score: 2.84
[8]
  PBM binding z-score: 3.57

## TCTGCTAGGTCAGTCGGTCAGCTAACGAGCTGCC
[1]
  PBM binding z-score: 3.32
[2]
  PBM binding z-score: 3.52
[3]
  PBM binding z-score: 4.64
[4]
  PBM binding z-score: 0.278
[5]
  PBM binding z-score: 1.08
[6]
  PBM binding z-score: 1.17
[7]
  PBM binding z-score: 0.0132
[8]
  PBM binding z-score: -1.13

## CCTACTGGGCCATTCAGAGGTCATTGAACATATG
[1]
  PBM binding z-score: 4.05
[2]
  PBM binding z-score: 4.74
[3]
  PBM binding z-score: 3.46
[4]
  PBM binding z-score: 1.03
[5]
  PBM binding z-score: 4.17
[6]
  PBM binding z-score: 3.33
[7]
  PBM binding z-score: 1.65
[8]
  PBM binding z-score: 4.01

## ATATGTAGGTTAGCTGGGGTCATGCAGACTAGGC
[1]
  PBM binding z-score: 4.19
[2]
  PBM binding z-score: 4.65
[3]
  PBM binding z-score: 3.65
[4]
  PBM binding z-score: 1.38
[5]
  PBM binding z-score: 6.31
[6]
  PBM binding z-score: 5.42
[7]
  PBM binding z-score: 3.72
[8]
  PBM binding z-score: 4.15

## ATATGTAGGTTATCGGGGCATTCAGTTTGCGCAT
[1]
  PBM binding z-score: 1.53
[2]
  PBM binding z-score: 1.3
[3]
  PBM binding z-score: 1.24
[4]
  PBM binding z-score: 1.35
[5]
  PBM binding z-score: 1.25
[6]
  PBM binding z-score: 1.49
[7]
  PBM binding z-score: 1.4
[8]
  PBM binding z-score: 2.14

## ACTAGTTGGTCAGCTCAGGTCACACACAATTCGG
[1]
  PBM binding z-score: 3.56
[2]
  PBM binding z-score: 2.3
[3]
  PBM binding z-score: 2.88
[4]
  PBM binding z-score: 0.763
[5]
  PBM binding z-score: 1.93
[6]
  PBM binding z-score: 4.66
[7]
  PBM binding z-score: 4.32
[8]
  PBM binding z-score: 1.46

## GATACAGAGTCAAGGCCAGAGTACGCGTATTGAT
[1]
  PBM binding z-score: 0.0594
[2]
  PBM binding z-score: 0.0796
[3]
  PBM binding z-score: 0.345
[4]
  PBM binding z-score: -0.102
[5]
  PBM binding z-score: 0.116
[6]
  PBM binding z-score: 0.0889
[7]
  PBM binding z-score: -0.438
[8]
  PBM binding z-score: -0.0653

## GCTATTAGTTGAAAAGGCAACCGAATGATTCTCG
[1]
  PBM binding z-score: -0.358
[2]
  PBM binding z-score: 0.0252
[3]
  PBM binding z-score: 0.283
[4]
  PBM binding z-score: 0.693
[5]
  PBM binding z-score: 0.0743
[6]
  PBM binding z-score: -0.197
[7]
  PBM binding z-score: -0.317
[8]
  PBM binding z-score: 0.154

## GATACAGGGTCAGCTAGGGGCCAGAGTATGGAAA
[1]
  PBM binding z-score: 3.52
[2]
  PBM binding z-score: 6.94
[3]
  PBM binding z-score: 4.94
[4]
  PBM binding z-score: 1.25
[5]
  PBM binding z-score: 4.43
[6]
  PBM binding z-score: 3.62
[7]
  PBM binding z-score: 0.639
[8]
  PBM binding z-score: 0.774

## ACTAGCAGGCCAACTTTGGGTCACTCAAACAAAG
[1]
  PBM binding z-score: 2.34
[2]
  PBM binding z-score: 2.46
[3]
  PBM binding z-score: 1.61
[4]
  PBM binding z-score: -0.27
[5]
  PBM binding z-score: 0.885
[6]
  PBM binding z-score: 2.62
[7]
  PBM binding z-score: 1.19
[8]
  PBM binding z-score: 0.371

## CCTCGGAGGACAGAAGGTCAGAGGTGTCCGCTTT
[1]
  PBM binding z-score: 3.67
[2]
  PBM binding z-score: 3.28
[3]
  PBM binding z-score: 2.68
[4]
  PBM binding z-score: 0.0335
[5]
  PBM binding z-score: 1.71
[6]
  PBM binding z-score: 2.19
[7]
  PBM binding z-score: -0.0182
[8]
  PBM binding z-score: 0.148

## TCACATAGGTAATACAGGTGAAAGTCGGCATCTA
[1]
  PBM binding z-score: 0.573
[2]
  PBM binding z-score: 0.559
[3]
  PBM binding z-score: 0.535
[4]
  PBM binding z-score: 1.35
[5]
  PBM binding z-score: 1.14
[6]
  PBM binding z-score: 0.928
[7]
  PBM binding z-score: -0.0751
[8]
  PBM binding z-score: -0.296

## CTCGAAAGGTCGGTTGAGGTGAGTCTACGGATAA
[1]
  PBM binding z-score: 2.36
[2]
  PBM binding z-score: 2.73
[3]
  PBM binding z-score: 2.99
[4]
  PBM binding z-score: 1.03
[5]
  PBM binding z-score: 2.34
[6]
  PBM binding z-score: 5.01
[7]
  PBM binding z-score: 1.58
[8]
  PBM binding z-score: 0.44

## CCGACTGGGGCAAGGTTTCCATAACGCACAGCCA
[1]
  PBM binding z-score: 0.28
[2]
  PBM binding z-score: 0.112
[3]
  PBM binding z-score: 0.326
[4]
  PBM binding z-score: -0.561
[5]
  PBM binding z-score: -0.0639
[6]
  PBM binding z-score: -0.0993
[7]
  PBM binding z-score: -0.3
[8]
  PBM binding z-score: -0.47

## CCTACTTGGCCAAAGGTCATTGATTCCAATGCTC
[1]
  PBM binding z-score: 4.5
[2]
  PBM binding z-score: 5.37
[3]
  PBM binding z-score: 4.64
[4]
  PBM binding z-score: 2.06
[5]
  PBM binding z-score: 6.05
[6]
  PBM binding z-score: 3.3
[7]
  PBM binding z-score: 1.25
[8]
  PBM binding z-score: 2.51

## ATCGAAAGGTTGAGGTGAGTATAGAGAAAGGGAA
[1]
  PBM binding z-score: 1.24
[2]
  PBM binding z-score: 1.39
[3]
  PBM binding z-score: 1.25
[4]
  PBM binding z-score: -0.21
[5]
  PBM binding z-score: 1.16
[6]
  PBM binding z-score: 2.38
[7]
  PBM binding z-score: 1.27
[8]
  PBM binding z-score: 0.34

## CGTCCAAGGTCATAGGAAGTCAGTGAAGACAGAT
[1]
  PBM binding z-score: 3.7
[2]
  PBM binding z-score: 5.5
[3]
  PBM binding z-score: 5.7
[4]
  PBM binding z-score: 3.77
[5]
  PBM binding z-score: 5.28
[6]
  PBM binding z-score: 3.81
[7]
  PBM binding z-score: 2.31
[8]
  PBM binding z-score: 2.43

## CTTCCAAGGTCAAAGGTCAGTGAAGAGATGACGG
[1]
  PBM binding z-score: 5.53
[2]
  PBM binding z-score: 8.63
[3]
  PBM binding z-score: 8.01
[4]
  PBM binding z-score: 3.91
[5]
  PBM binding z-score: 10.4
[6]
  PBM binding z-score: 5.02
[7]
  PBM binding z-score: 3.03
[8]
  PBM binding z-score: 3.67

## TAGCCTAAGTCATTGGGCCAGTATAGTACGCATC
[1]
  PBM binding z-score: -0.447
[2]
  PBM binding z-score: 0.191
[3]
  PBM binding z-score: 0.0194
[4]
  PBM binding z-score: -0.879
[5]
  PBM binding z-score: 0.156
[6]
  PBM binding z-score: -0.214
[7]
  PBM binding z-score: -0.958
[8]
  PBM binding z-score: -0.312

## CGTCAAAGTTCAACTAAGGTAACATAAAGCACGC
[1]
  PBM binding z-score: 4.23
[2]
  PBM binding z-score: 5.98
[3]
  PBM binding z-score: 6.47
[4]
  PBM binding z-score: 4.9
[5]
  PBM binding z-score: 5.01
[6]
  PBM binding z-score: 5.25
[7]
  PBM binding z-score: 1.77
[8]
  PBM binding z-score: 3.89

## GCGACTGGGGCATCAGCAGGATACCATAACTTAA
[1]
  PBM binding z-score: -0.0166
[2]
  PBM binding z-score: -0.0136
[3]
  PBM binding z-score: 0.464
[4]
  PBM binding z-score: -0.418
[5]
  PBM binding z-score: -0.172
[6]
  PBM binding z-score: 0.271
[7]
  PBM binding z-score: -0.673
[8]
  PBM binding z-score: -0.734

## TCTATTTGTTGATTAGGGCAACCGAAACAGCGGA
[1]
  PBM binding z-score: 0.77
[2]
  PBM binding z-score: 0.864
[3]
  PBM binding z-score: 0.859
[4]
  PBM binding z-score: 1.28
[5]
  PBM binding z-score: 0.492
[6]
  PBM binding z-score: 0.89
[7]
  PBM binding z-score: 0.561
[8]
  PBM binding z-score: 0.505

## CCTACTGGGACATTCAGAGGTCATTGATCATATG
[1]
  PBM binding z-score: 4.09
[2]
  PBM binding z-score: 3.72
[3]
  PBM binding z-score: 3.06
[4]
  PBM binding z-score: 1.77
[5]
  PBM binding z-score: 4.05
[6]
  PBM binding z-score: 3.38
[7]
  PBM binding z-score: 1.9
[8]
  PBM binding z-score: 4.08

## CTCGAAAGGTAGTGCTCAGGTGAGTATACCAAAC
[1]
  PBM binding z-score: -0.0122
[2]
  PBM binding z-score: -0.12
[3]
  PBM binding z-score: 0.0951
[4]
  PBM binding z-score: -0.0232
[5]
  PBM binding z-score: -0.198
[6]
  PBM binding z-score: 1.61
[7]
  PBM binding z-score: 0.482
[8]
  PBM binding z-score: -0.438

## ATCGTAAGGTCGACGAGGTGAGTATACACCGTTT
[1]
  PBM binding z-score: 2.31
[2]
  PBM binding z-score: 3.18
[3]
  PBM binding z-score: 3.23
[4]
  PBM binding z-score: 1.37
[5]
  PBM binding z-score: 3.01
[6]
  PBM binding z-score: 3.89
[7]
  PBM binding z-score: 2.39
[8]
  PBM binding z-score: 1.63

## GCTTGTAGATCAATGTTAAGAAAGACTAAGCTAA
[1]
  PBM binding z-score: -0.892
[2]
  PBM binding z-score: -0.411
[3]
  PBM binding z-score: -0.155
[4]
  PBM binding z-score: 0.255
[5]
  PBM binding z-score: -0.609
[6]
  PBM binding z-score: -0.166
[7]
  PBM binding z-score: -1.2
[8]
  PBM binding z-score: -0.713
